Assay results as given in PubChem BioAssay (NCI).
The panel holds about 83,000 compounds, 20% with a hit somewhere; the sample as a whole holds those more often.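 Negative percent growth values reflect cell death: -40 means 40% of the cells present at the start died, and -100 means all died.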 Values without a mark were called inactive. Activity calls are given as the source filed them. Rule for the calls: active = growth percent below 10; inactive = the rest.

system: RXF 393 renal; test: NCI-60 one-dose screen, 48 h (100 = growth as untreated, 0 = no growth, -100 = all killed); details: 10 µM unless noted

SMILES	growth
COc1ccc(-c2nc(SCC(C)C)nc(N/N=C\c3cccc([N+](=O)[O-])c3)c2C#N)cc1	18.1%
CCCCCCNC(=O)Oc1ccc(/C(=C(\C)c2ccc(OC)cc2)c2ccc(OCCN(C)C)cc2)cc1	52.1%
CCCCSc1nnc(-c2ccc(-c3ccc(Cl)cc3)nc2C)o1	110%
CC(C)c1nn(-c2ccccc2)c(N2CCCCC2)c1/C=N/NC(N)=S	75.5%
C#C[C@]1(O)CC[C@H]2[C@@H]3CC=C4c5sc(Nc6ccc(OC)nc6)nc5CC[C@]4(C)[C@H]3CC[C@@]21C	-15.7% (active)
COc1cc(-c2noc(C[C@@H](NC(=O)OCc3ccccc3)C(C)C)n2)cc(OC)c1OC	102%
COc1ccc(-c2ccc3c4c(cccc24)C(=O)N(N2C(=O)c4cccc5cccc(c45)C2=O)C3=O)cc1	108%
Cc1nn(-c2ccc(Br)cc2)c2nc(CCl)[nH]c(=O)c12	119%
CN1CCN(c2ccc(C(=O)Nc3cccc(-c4cn(-c5ccc(S(N)(=O)=O)cc5)nn4)c3)cc2C(F)(F)F)CC1	6.63% (active)
COc1ccc(Cn2cc3c(c2-c2ccccc2)CCCc2cnoc2-3)cc1[N+](=O)[O-]	49.6%
NS(=O)(=O)Oc1ccc2nc(Nc3ccc(F)c(F)c3)ccc2c1	96.7%
O=C1c2c(c3c4cc(Br)ccc4[nH]c3c3ccc4ccccc4c23)C(=O)N1CCN1CCNCC1	82.8%
CC1CCN(S(=O)(=O)c2ncsc2-c2ccccc2)CC1	9.28% (active)
O=C1NC(=O)c2c1c1c3ccccc3ccc1c1[nH]c3ccccc3c21	-21.2% (active)
COc1cc([C@H]2OC[C@H]3[C@@H]2CO[C@@H]3c2ccc(O)c(OC)c2)ccc1O	76.2%
CCN(CC)CCN1C(=O)c2c(c3c4cc(Br)ccc4[nH]c3c3ccc4ccccc4c23)C1=O	-77.3% (active)
CC(C)=CCC[C@](C)(O)[C@H]1CC[C@]2(C)[C@@H]1CC[C@@H]1[C@@]3(C)CCC(NC(=O)c4ccccc4C(=O)O)C(C)(C)[C@@H]3CC[C@]12C (some centres not stated)	101%
Clc1ccc(-c2csc(N/N=C/c3nc4ccccc4n3C3CC3)n2)cc1	107%
Cc1ccc(-c2csc(N/N=C/c3nc4ccccc4n3C3CC3)n2)cc1	71.6%
C#C[C@]1(O)CC[C@H]2[C@@H]3CC=C4c5sc(-c6ccccn6)nc5CC[C@]4(C)[C@H]3CC[C@@]21C	-34.4% (active)
O=C1c2c(c3c4cccnc4[nH]c3c3ccc4ccccc4c23)C(=O)N1CCN1CCNCC1	75.5%
O=C1c2c(c3c4cccnc4[nH]c3c3ccc4ccccc4c23)C(=O)N1CCN1CCCCC1	70.5%
COc1ccc(-c2nc(SCCC(C)C)nc(N/N=C\c3ccc(O)cc3)c2C#N)cc1	78%
CN(C)C(=O)C1=NC(CO)C(=O)N(c2ccc(Cl)cc2)N1 (configuration not stated)	120%

system: SF-268 CNS; test: as above; details: 10 µM unless noted

SMILES	growth
O=C1Nc2ccc(Br)cc2/C1=N\c1nnc(-c2ccc(Cl)cc2)o1	75.2%
C#C[C@]1(O)CC[C@H]2[C@@H]3CC=C4c5sc(Nc6cccc(C)n6)nc5CC[C@]4(C)[C@H]3CC[C@@]21C	-7.63% (active)
CS(=O)(=O)c1ccc2c(c1)c1c(n2Cc2ccc(Cl)cc2)CCCC1	86.6%
COc1ccc(-c2nnc(/N=C3/C(=O)Nc4ccc(Br)cc43)o2)cc1	99.3%
COc1ccc(S(=O)(=O)n2cc(C=O)c3ccccc32)c(OC)c1	73.6%
O=C1c2c(c3c4cccnc4[nH]c3c3ccc4ccccc4c23)C(=O)N1CCN1CCOCC1	58.7%
COc1ccc(NC2=C(Cl)C(=O)C(C)=C(C)C2=O)cc1	96%
COc1ccc(-c2cc(-c3ccc(Cl)cc3)nc3nc(N)nn23)cc1	89.9%
C#C[C@]1(O)CC[C@H]2[C@@H]3CC=C4c5sc(Nc6nc(C)cc(OC)n6)nc5CC[C@]4(C)[C@H]3CC[C@@]21C	35.8%
COc1ccc(/C=C/C(=O)c2nnn(-c3ccc(C(=O)O)cc3)c2C)cc1OC	99.4%
COc1cc(O)c2c(c1)/C=C/C[C@H](O)[C@H](O)C(=O)/C=C\C[C@H](C)OC2=O	34.9%
COc1ccccc1/C=C/C(=O)c1nnn(-c2ccc(C(=O)O)cc2)c1C	87.5%
O=S(=O)(Nc1ccc(C2CC2)cc1)c1ccc(-c2cnc(C3CC3)o2)cc1	78%
COc1cc(/C=N/Nc2ccnc3cc(Cl)ccc23)cc(OC)c1O	-37.3% (active)
COc1ccc(-c2nc(SCC(C)C)nc(N/N=C\c3cccc([N+](=O)[O-])c3)c2C#N)cc1	43.6%
CCCCCCNC(=O)Oc1ccc(/C(=C(\C)c2ccc(OC)cc2)c2ccc(OCCN(C)C)cc2)cc1	78.3%
CCCCSc1nnc(-c2ccc(-c3ccc(Cl)cc3)nc2C)o1	103%
CC(C)c1nn(-c2ccccc2)c(N2CCCCC2)c1/C=N/NC(N)=S	88%
C#C[C@]1(O)CC[C@H]2[C@@H]3CC=C4c5sc(Nc6ccc(OC)nc6)nc5CC[C@]4(C)[C@H]3CC[C@@]21C	45.9%

SMILES	growth
COc1cc(-c2noc(C[C@@H](NC(=O)OCc3ccccc3)C(C)C)n2)cc(OC)c1OC	97.5%
COc1ccc(-c2ccc3c4c(cccc24)C(=O)N(N2C(=O)c4cccc5cccc(c45)C2=O)C3=O)cc1	97.8%
Cc1nn(-c2ccc(Br)cc2)c2nc(CCl)[nH]c(=O)c12	99.4%
CN1CCN(c2ccc(C(=O)Nc3cccc(-c4cn(-c5ccc(S(N)(=O)=O)cc5)nn4)c3)cc2C(F)(F)F)CC1	82.9%
COc1ccc(Cn2cc3c(c2-c2ccccc2)CCCc2cnoc2-3)cc1[N+](=O)[O-]	78.5%
NS(=O)(=O)Oc1ccc2nc(Nc3ccc(F)c(F)c3)ccc2c1	88.1%
O=C1c2c(c3c4cc(Br)ccc4[nH]c3c3ccc4ccccc4c23)C(=O)N1CCN1CCNCC1	72.7%
CC1CCN(S(=O)(=O)c2ncsc2-c2ccccc2)CC1	82.9%
O=C1NC(=O)c2c1c1c3ccccc3ccc1c1[nH]c3ccccc3c21	5.68% (active)
COc1cc([C@H]2OC[C@H]3[C@@H]2CO[C@@H]3c2ccc(O)c(OC)c2)ccc1O	91.1%
CCN(CC)CCN1C(=O)c2c(c3c4cc(Br)ccc4[nH]c3c3ccc4ccccc4c23)C1=O	-42.2% (active)
CC(C)=CCC[C@](C)(O)[C@H]1CC[C@]2(C)[C@@H]1CC[C@@H]1[C@@]3(C)CCC(NC(=O)c4ccccc4C(=O)O)C(C)(C)[C@@H]3CC[C@]12C (some centres not stated)	95.3%
Clc1ccc(-c2csc(N/N=C/c3nc4ccccc4n3C3CC3)n2)cc1	94.7%
Cc1ccc(-c2csc(N/N=C/c3nc4ccccc4n3C3CC3)n2)cc1	80.1%
C#C[C@]1(O)CC[C@H]2[C@@H]3CC=C4c5sc(-c6ccccn6)nc5CC[C@]4(C)[C@H]3CC[C@@]21C	82.4%
O=C1c2c(c3c4cccnc4[nH]c3c3ccc4ccccc4c23)C(=O)N1CCN1CCNCC1	78.3%
O=C1c2c(c3c4cccnc4[nH]c3c3ccc4ccccc4c23)C(=O)N1CCN1CCCCC1	43.2%
COc1ccc(-c2nc(SCCC(C)C)nc(N/N=C\c3ccc(O)cc3)c2C#N)cc1	55.7%
CN(C)C(=O)C1=NC(CO)C(=O)N(c2ccc(Cl)cc2)N1 (configuration not stated)	97.8%
